We go through 8 compounds from PubChem BioAssay (NCI).

About 79,000 compounds went through this panel and 15% of them were active in at least one assay; those are over-represented in the sample as a whole. Values without a mark were called inactive. The source made the active and inactive calls. Cut-off read from the data, not from the text of the source: active = growth inhibition above about 70%; inactive = the rest.

The assay can be described thus: NCI Yeast Anticancer Drug Screen. Data for the rad50EPP+ strain (AID 151).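 Note: 0% = growth of vehicle-treated control cultures.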 The note with it: S. cerevisiae rad50 mutant strain, stronger effect = higher value. As to the method:
Growth inhibition of yeast strains with defined genetic alterations is measured as a screen for potential anti-cancer activity. Selected strains with alterations in DNA damage repair or cell cycle control were exposed to compounds and growth inhibition was measured relative to vehicle treated controls. The strain used in this assay is rad50EPP+

Consider `Cn1c2ccccc2c(=O)c2cc(NC(=O)CCCCC(=O)Nc3ccc4c(c3)c(=O)c3ccccc3n4C)ccc21`, for which the growth inhibition by setting is: (at 1.2 µM) -1%; (at 3.7 µM) 4%; (at 11.0 µM) 14%; (at 33.0 µM) 55%; (at 100.0 µM) 80% (active).
In the case of `c1ccc2c(c1)C(=NCCCN1CCCCCC1)c1cccn1-2`, the growth inhibition runs as follows: (at 1.2 µM) -3%; (at 3.7 µM) -4%; (at 11.0 µM) -4%; (at 33.0 µM) 3%; (at 100.0 µM) 63%.
For the compound `CCC/C(Cl)=N\OC(=O)Nc1cccc(C(F)(F)F)c1`, the growth inhibition by setting is: (at 1.2 µM) 27%; (at 3.7 µM) 32%; (at 11.0 µM) 36%; (at 33.0 µM) 35%; (at 100.0 µM) 25%.
`CCC#CCCCOC(=O)c1cc([N+](=O)[O-])cc([N+](=O)[O-])c1`: the growth inhibition is 3% (at 1.2 µM); 21% (at 3.7 µM); 55% (at 11.0 µM); 92% (active) (at 33.0 µM); 98% (active) (at 100.0 µM).
For `CC(=O)ON1C(=O)c2cccc3cccc(c23)C1=O`, the growth inhibition (at 1.2 µM) was -2%; the growth inhibition (at 3.7 µM) was 0%; the growth inhibition (at 11.0 µM) is 0%; the growth inhibition (at 33.0 µM) was 9%; the growth inhibition (at 100.0 µM) is 57%.
For the compound `COC(=O)C1=C(C)NC(C)=C(C(=O)OC)C1c1cccc(/[N+]([O-])=C/c2ccccc2)c1`, the growth inhibition is -1% (at 1.2 µM); -3% (at 3.7 µM); -4% (at 11.0 µM); 1% (at 33.0 µM); 15% (at 100.0 µM).
Taken in the same sequence, the figures for `Cc1nn(-c2cc(Cl)ccc2[N+](=O)[O-])c(C)c1Cl` were 4%, 8%, 14%, 19% and 10%.
In the case of `CN(C)C[C@H]1CC[C@@H](CN(C)C)C1=O`, the growth inhibition was 16% (at 1.2 µM); 12% (at 3.7 µM); 27% (at 11.0 µM); 50% (at 33.0 µM); 84% (active) (at 100.0 µM).
